Compound activity from PubChem.
BL2 CD40 inh: inhibitors of CD40-induced NF-kB signaling, primary screen, BL2 cells, luciferase reporter, single point. CD40L-induced, 4 h. inhibition, % at 10 µM. 0.94% of 83,000 active;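 active means mean inhibition of at least 50% with a set share of replicates also reaching that level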;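 further: 0% = neutral control wells and 100% = IKK inhibitor VII at 50 µM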
Numbers without * were called inactive; [ ] = remark or other dose. The sample as a whole holds a higher share of hits than the screen did.

SMILES | BL2 CD40 inh
C[C@H](CO)N1C[C@H](C)[C@H](CN(C)Cc2ccc(C(F)(F)F)cc2)OCc2ccccc2-c2ccccc2C1=O | 15
COc1ccc(C#Cc2ccc([C@H]3[C@@H](CO)N4CCCCN(C(=O)Nc5cccc(F)c5)C[C@H]34)cc2)cc1 | 22[25 µM]
COc1cccc(C#Cc2ccc([C@@H]3[C@@H](CO)N(C(=O)C4CCOCC4)[C@H]3C#N)cc2)c1 | 55*
N#CC(Cc1ccc(O)cc1)c1ccc(O)cc1 (stereo not given) | 12[25 µM]
Cc1ccsc1C(=O)OCC(=O)c1cc(C)n(C)c1C | 62*
Oc1ccc2ccccc2c1CNc1cnc2ccccc2c1 | 54*
CC(C)NC(=O)Nc1ccc2c(c1)CC(=O)N(C)C[C@H](C)[C@@H](CN(C)S(C)(=O)=O)O2 | 6
Cc1c(C(=O)OCC(=O)NC(=O)NC2CCCCC2)cccc1[N+](=O)[O-] | 0
COc1ccccc1-c1ccc([C@H]2[C@@H](CO)N3CCCCN(C(=O)NC4CCCC4)C[C@@H]23)cc1 | 14[25 µM]
CN1C[C@@H](O)COC[C@H]2O[C@@H](CC(=O)NC3CCCC3)CC[C@@H]21 | -3[25 µM]
COc1ccccc1NC(=S)NN=C(C)c1ccccn1 | 90*
C[C@@H](NC(=O)/C(C#N)=C\c1ccc(O)c(O)c1)c1ccccc1 | -6[25 µM]
N#C[C@H]1[C@@H](c2ccc(C#CC3CC3)cc2)[C@@H](CO)N1S(=O)(=O)c1ccccc1 | 17
Cc1ccc(/C=C2/CNC/C(=C\c3ccc(C)cc3)C2=O)cc1 | 65*[25 µM]
O=C(C[C@@H]1CC[C@H]2NC[C@@H](O)COC[C@@H]2O1)NCCN1CCCC1 | -5
Cc1cccnc1NC(=O)c1ccc2c(c1)OCCO2 | -30
COC(=O)C(CC(C)C)NC(=O)C(N)Cc1ccccc1 (stereo not given) | 12
O=C(Nc1ccc2c(c1)[C@H]1C[C@@H](CC(=O)N3CCOCC3)O[C@@H](CO)[C@H]1O2)NC1CCCCC1 | 0
O=C(CN1c2ccccc2Sc2ccccc21)N/N=C/c1ccc(Cl)cc1 | 16
O=C(C[C@H]1C[C@@H]2c3cc(NC(=O)Nc4ccc(C(F)(F)F)cc4)ccc3O[C@@H]2[C@@H](CO)O1)NCc1cccnc1 | 15[25 µM]
COC(=O)c1ccc(CN2CC(=O)N3[C@H](CO)[C@H](c4ccc(-c5cccnc5)cc4)[C@H]3C2)cc1 | -14[25 µM]
C[C@@H]1CN([C@H](C)CO)C(=O)c2cc(C#CC3(O)CCCC3)cnc2O[C@H]1CN(C)S(=O)(=O)c1ccccc1 | -20[25 µM]
C[C@H](CO)N1C[C@H](C)[C@H](CN(C)S(=O)(=O)c2ccccc2F)OCc2ccccc2-c2ccccc2C1=O | 13
OC1CC2CCC(C1)N2CCCN1c2ccccc2Sc2ccc(Cl)cc21 (stereo not given) | 54*
CC(=O)Nc1ccc2c(c1)Cc1ccc(Cl)cc1-2 | -51
SMILES | BL2 CD40 inh
C[C@@H]1CN(C)C(=O)Cc2ccccc2O[C@@H]1CN(C)C(=O)OC(C)(C)C | 15
N#C[C@H]1[C@@H](c2ccccc2C2=CCCCC2)[C@H](CO)N1S(=O)(=O)c1ccccc1 | 11[25 µM]
COC(=O)C1=C(C)NC(C)=C(C(=O)OCCCN2CCC(c3ccccc3)(c3ccccc3)CC2)[C@H]1c1cccc([N+](=O)[O-])c1 | 61*[25 µM]
CNC(=O)C1OC(n2cnc3c(NCc4cccc(I)c4)nc(Cl)nc32)C(O)C1O (stereo not given) | 5[25 µM]
COc1cccc(NC(=O)N2[C@@H]3CNC[C@H]2C3c2ccc(-c3ccccc3)cc2)c1 (stereo not given in full) | -19
O=C(CN1CCN(Cc2ccccc2)C1=O)NCc1cccs1 | 0
COc1ccc(CN2[C@@H]3CN(C(=O)Nc4ccc(F)cc4)c4ccccc4[C@@H]3[C@@H]2CO)cc1 | -24[25 µM]
O=C1C=CC2C3C(=O)N(c4ccccc4)C(=O)C3C1N2Cc1ccccc1 (stereo not given) | 100*
CC(=O)Nc1ccc(Sc2ccc([N+](=O)[O-])o2)cc1 | 86*
COCCN(C[C@H]1N[C@H](CO)[C@@H]1c1ccccc1)C(=O)NC1CCCC1 | 1[25 µM]
CC(=O)N1[C@@H]2c3ccc(-c4ccccc4F)c(=O)n3C[C@H]1[C@H](CO)[C@H]2C(=O)N1CCOCC1 | -2[25 µM]
CN1C(=O)c2cc(NC(=O)C3CCC3)ccc2OC[C@@H]2O[C@H](CC(=O)NCc3ccccc3F)CC[C@H]21 | 6
COc1cc2c3nnc(-c4ccccc4)c-3cn(Cc3ccc(F)cc3)c2cc1OC | 55*
Nc1c(S(=O)(=O)c2ccccc2)c2nc3ccccc3nc2n1CCN1CCOCC1 | 10
Cc1ccc(S(=O)(=O)NCC(=O)OCc2cc(=O)oc3cc(C)ccc23)cc1 | -6
c1ccc(N2CCN(c3nc(NCc4ccco4)c4ccccc4n3)CC2)cc1 | 29
CC(C)NC(=O)N1C2CN(Cc3ccc(F)cc3)CC1C2c1ccc(Br)cc1 (stereo not given) | 0
C[C@@H]1CN([C@H](C)CO)C(=O)c2ccccc2-c2ccccc2CO[C@@H]1CN(C)S(=O)(=O)Cc1ccccc1 | 1[25 µM]
C[C@@H]1CN([C@@H](C)CO)C(=O)c2c(c3ccccc3n2C)-c2ccccc2CO[C@H]1CN(C)Cc1cccc2c1OCCCO2 | 29[25 µM]
COc1cccc(-c2ccc(C3[C@@H]4CN(S(=O)(=O)c5cn(C)cn5)C[C@H]3N4)cc2)c1 (stereo not given in full) | -12[25 µM]
CN(C)C(=O)[C@@H]1[C@@H](CO)[C@@H]2Cn3c(ccc(-c4ccccc4)c3=O)[C@H]1N2Cc1ccccn1 | 4[25 µM]
COc1ccccc1-c1ccc([C@H]2[C@H]3CN(Cc4ccncc4)CCCCN3[C@H]2CO)cc1 | -16[25 µM]
O=[N+]([O-])c1ccc2ncnc(Nc3ccc4c(c3)OCCO4)c2c1 | 36*
CCN1[C@H](C(=O)NCCCN(C)C)[C@@H](CO)[C@@H]2Cn3c(ccc(-c4cccc(F)c4)c3=O)[C@@H]21 | -4[25 µM]
O=C(NCCS(=O)(=O)NCCc1ccccc1)c1ccccc1 | -4
SMILES | BL2 CD40 inh
C[C@H]1CN([C@@H](C)CO)C(=O)c2c(c3ccccc3n2C)-c2ccccc2CO[C@H]1CN(C)Cc1ccc(Oc2ccccc2)cc1 | 19[25 µM]
O=C(C[C@@H]1C[C@@H]2c3cc(NC(=O)Nc4ccc(C(F)(F)F)cc4)ccc3O[C@@H]2[C@@H](CO)O1)NCc1cc(F)ccc1F | 10[25 µM]
COCC(=O)N1[C@H](C#N)[C@H](c2ccc(C#Cc3ccccc3F)cc2)[C@@H]1CO | -40[25 µM]
CC1(C)CC1C(=O)N/C(=C\CCCCSCC(N)C(=O)O)C(=O)O (stereo not given) | -2[25 µM]
O=C(C[C@H]1C[C@@H]2c3cc(NC(=O)NC4CCCC4)ccc3O[C@@H]2[C@H](CO)O1)NCc1cccnc1 | 0
C[C@@H]1CN([C@@H](C)CO)C(=O)c2ccccc2-c2ccccc2CO[C@H]1CN(C)C(=O)C1CC1 | -7
CCc1nc2ccc(C(=O)N3CCC(C(N)=O)CC3)cc2nc1CC | 31
C[C@@H]1CN([C@H](C)CO)C(=O)CCCn2cc(nn2)CO[C@@H]1CN(C)Cc1cccc2c1OCCCO2 | -9[25 µM]
C[C@@H]1CN([C@H](C)CO)C(=O)c2c(c3ccccc3n2C)-c2ccccc2CO[C@@H]1CN(C)C(=O)Nc1ccccc1C(F)(F)F | 34[25 µM]
N#C[C@H]1[C@H](c2ccc(C#CC3CCCC3)cc2)[C@H](CO)N1C(=O)Nc1ccc(F)cc1 | 10
O=C(NCCc1ccc2c(c1)OCCO2)c1cccc(S(=O)(=O)N2CCCC2)c1 | 43*
CO[C@H](CN(C)CC1CCOCC1)[C@H](C)CN(C(=O)Nc1ccc(F)cc1)[C@H](C)CO | -21[25 µM]
Cc1ccc(CN2CC(C(=O)Nc3ncc(C)s3)CC2=O)cc1 (stereo not given) | 78*
O=C(C1CCOCC1)N1CC(=O)N2[C@@H](CO)[C@@H](c3ccc(C#CC4CCCCC4)cc3)[C@@H]2C1 | 3[25 µM]
COc1ccc(S(=O)(=O)N(C)C[C@H]2Oc3ccc(NC(=O)Nc4ccc(C(F)(F)F)cc4)cc3C(=O)N([C@H](C)CO)C[C@@H]2C)cc1 | 38[25 µM]
CCC(=O)N1[C@@H]2Cn3c(ccc(-c4ccccc4)c3=O)[C@H]1[C@@H](C(=O)N1CCc3ccccc3C1)[C@@H]2CO | 7[25 µM]
